Drawing on PubChem BioAssay (NCI), this text covers growth for 13 molecules.

Molecules are shown by their SMILES. The panel holds about 83,000 compounds, 20% with a hit somewhere; the sample as a whole holds those more often.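 Activity criterion: percent growth below 10, measured after cells in 96-well plates were exposed to a single compound concentration for 48 hours.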 A number with no mark means an inactive call. Active and inactive are the calls of the source.

Test systems include HCT-15 colon; HT29 colon; SNB-75 CNS; SNB-19 CNS; U251 CNS; PC-3 prostate; SK-MEL-5 melanoma; UACC-62 melanoma; LOX IMVI melanoma; SK-MEL-28 melanoma.
Experiment in all cases: NCI-60 one-dose screen, 48 h (100 = growth as untreated, 0 = no growth, -100 = all killed)
What all share (settings): 10 µM unless noted

As for `COc1cc(CN2CCC(N3CCCC3=O)c3ccccc32)cc(OC)c1OC` (stereo not drawn), the growth with HCT-15 colon was 108%; in the test on HT29 colon, 80.5%; in the test with SNB-75 CNS, 84.1%; in the test with SNB-19 CNS, 83.6%; in the test on U251 CNS, 85.5%; in the test on PC-3 prostate, 66%. Moreover, the growth in the test on SK-MEL-5 melanoma is 40.5%; with UACC-62 melanoma, 64.4%; with LOX IMVI melanoma, 76.3%; with SK-MEL-28 melanoma, 98.2%.
Take `c1ccc2c(N=NSc3ncnc4nc[nH]c34)c3ccccc3nc2c1`: the growth with HCT-15 colon is -7.02% (active); with HT29 colon, 0.967% (active); in the test on SNB-75 CNS, 2.72% (active); in the test on SNB-19 CNS, 12.3%; in the test on U251 CNS, 8.63% (active); in the test with PC-3 prostate, -1.78% (active). The growth in the test on SK-MEL-5 melanoma was -59.4% (active); with UACC-62 melanoma, -38.7% (active); in the test with LOX IMVI melanoma, -46.6% (active); with SK-MEL-28 melanoma it was -37.6% (active).
Take `O=C(NO)c1ccc(CNc2cccc3nc(C4CC4)n(-c4ccccc4)c(=O)c23)cc1`: the growth is 7.98% (active) with HCT-15 colon; 24.8% in the test with HT29 colon; 33% in the test on SNB-75 CNS; 25.9% with SNB-19 CNS; -7.99% (active) in the test with U251 CNS; -47% (active) with PC-3 prostate. In addition, the growth was 2.95% (active) with SK-MEL-5 melanoma, -22.2% (active) with UACC-62 melanoma and 9.83% (active) in the test with SK-MEL-28 melanoma.
Take `O=C1/C=C/[C@@H](O)[C@@H]2C[C@@H](O)C[C@H]2/C=C/CCC[C@H]([C@@H](O)CO)O1`: the growth was 95.3% in the test with HCT-15 colon; 80.2% in the test with HT29 colon; 84% with SNB-75 CNS; 66.5% in the test with SNB-19 CNS; 69.1% in the test with U251 CNS; 88.7% in the test on PC-3 prostate. For the same molecule, the growth with SK-MEL-5 melanoma is 4.48% (active); in the test with UACC-62 melanoma, 62.5%; with SK-MEL-28 melanoma, 38.8%.
For `CC1=C(/C=C/C(C)=C/C=C(C(=O)O)\C(C)=C\C(=O)O)C(C)(C)CCC1`, the growth with HCT-15 colon is 105%; in the test on HT29 colon, 96.8%; in the test on SNB-75 CNS, 87.5%; with SNB-19 CNS, 97.8%; with U251 CNS, 94.6%; with PC-3 prostate, 91.3%. In addition, the growth in the test with SK-MEL-5 melanoma was 111%; in the test with UACC-62 melanoma it was 96.9%; in the test with LOX IMVI melanoma, 94.9%; in the test with SK-MEL-28 melanoma, 114%.
Consider `CC(C)CCSc1nc(Nc2ccccc2)c(C#N)c(-c2ccc(F)cc2)n1`, for which the growth with HCT-15 colon was 71.7%; in the test with HT29 colon it was 49.9%; with SNB-75 CNS, 42.1%; with SNB-19 CNS, 53%; in the test with U251 CNS, 14%; with PC-3 prostate, 59.1%. The growth is 96.6% in the test with SK-MEL-5 melanoma, 82.4% with UACC-62 melanoma and 87.3% in the test on SK-MEL-28 melanoma.
For `Cc1cccc(/C=N/n2c(-c3ccc(Cl)cc3)nc3c(Br)cc(Br)cc3c2=O)c1`, the growth in the test with HCT-15 colon was 70.5%; in the test on HT29 colon it was 67.9%; in the test with SNB-75 CNS it was 45.9%; with SNB-19 CNS it was 62%; in the test on U251 CNS, 43%; in the test on PC-3 prostate, 21.4%. Also, the growth in the test on SK-MEL-5 melanoma is 38.5%; with UACC-62 melanoma it was 35.5%; in the test on SK-MEL-28 melanoma, 60.7%.
Take `COc1nccc2c(Sc3ccccc3)nc(N)nc12`: the growth in the test with HCT-15 colon was 100%; with HT29 colon, 108%; with SNB-75 CNS it was 84.5%; in the test with SNB-19 CNS, 117%; in the test on U251 CNS, 110%; with PC-3 prostate, 84.7%. The growth in the test on SK-MEL-5 melanoma was 99.2%; with UACC-62 melanoma it was 102%; in the test with SK-MEL-28 melanoma, 106%.
For the molecule `O/N=C/c1ccncc1`, the growth in the test on HCT-15 colon is 104%; in the test on HT29 colon, 94.5%; in the test with SNB-75 CNS it was 96.2%; in the test with SNB-19 CNS, 122%; in the test on U251 CNS, 102%; in the test with PC-3 prostate, 95.9%. For the same molecule, the growth is 105% in the test with SK-MEL-5 melanoma, 111% in the test on UACC-62 melanoma, 100% in the test on LOX IMVI melanoma and 115% in the test on SK-MEL-28 melanoma.
Consider `CCCCCCCCN=C(NCCCCCCCC)SCc1cccc2ccccc12`, for which the growth in the test with HCT-15 colon is -78.1% (active); in the test with HT29 colon, -24.4% (active); in the test on SNB-75 CNS, -88.4% (active); in the test with SNB-19 CNS it was -88.4% (active); with U251 CNS, -98.7% (active); in the test on PC-3 prostate it was -93.2% (active). Besides, the values for the growth in the test with SK-MEL-5 melanoma, in the test on UACC-62 melanoma and in the test with SK-MEL-28 melanoma were -95.3% (active), -82.2% (active) and -87.8% (active), respectively.
For the molecule `COc1cc(NC(=O)CSc2nc3ccc(Cl)cc3c(=O)n2-c2ccccc2)cc(OC)c1OC`, the growth with HCT-15 colon is 99.6%; in the test with HT29 colon it was 110%; in the test with SNB-75 CNS it was 71.6%; with SNB-19 CNS, 99.9%; in the test on U251 CNS, 92.5%; in the test with PC-3 prostate it was 80.6%. Also, the growth was 83.8% in the test on SK-MEL-5 melanoma, 75% in the test with UACC-62 melanoma, 90.8% in the test on LOX IMVI melanoma and 97.2% in the test with SK-MEL-28 melanoma.
In the case of `C[C@H](NC(=O)c1snnc1C1CC1)c1c(F)cccc1Cl`, the growth with HCT-15 colon is 93.9%; in the test on HT29 colon, 119%; in the test with SNB-75 CNS it was 95.1%; with SNB-19 CNS, 142%; in the test on U251 CNS, 90%; in the test with PC-3 prostate it was 98.9%. In addition, the figures for the growth with SK-MEL-5 melanoma, in the test with UACC-62 melanoma and in the test on SK-MEL-28 melanoma were 98.2%, 87.8% and 110%, respectively.
As to `O=C1CCCN1C1CCN2CCCc3cccc1c32` (stereo not drawn), the growth with HCT-15 colon is 102%; with HT29 colon, 94.4%; in the test on SNB-75 CNS it was 105%; in the test on SNB-19 CNS it was 100%; in the test with U251 CNS it was 103%; in the test with PC-3 prostate, 91.3%. Besides, the growth in the test with SK-MEL-5 melanoma is 110%; in the test on UACC-62 melanoma, 93.6%; with LOX IMVI melanoma it was 101%; in the test with SK-MEL-28 melanoma it was 115%.
